# The supplement of paper PMC13380429
# Assays:
# [1] = tested on: Vero E6 infected with SARS-CoV-2; test: morphology score (similarity to uninfected cells); higher = more like uninfected cells; conditions: 24 h
# [2] = tested on: Vero E6 infected with SARS-CoV-2; test: SARS-CoV-2 infection rate relative to infected DMSO; higher = more infection, active = 60 or less; conditions: 24 h
SMILES,morphology score [1],SARS-CoV-2 infection rate [2]
Cc1ncc(COP(=O)([O-])[O-])c(CN(CCN(CC(=O)O)Cc2c(COP(=O)([O-])O)cnc(C)c2O)CC(=O)O)c1O.[Mn].[Na+].[Na+].[Na+] [Mangafodipir (trisodium)] (10 µM),-0.000637,120% (inactive)
O=C(O)CCCN1CCC(O[C@@H](c2ccc(Cl)cc2)c2ccccn2)CC1 [bepotastine] (10 µM),0.0921,90% (inactive)
Cc1oc2nc3c(c(NC(=O)CN4CCCC4=O)c2c1C)CCCC3 (10 µM),0.0552,103% (inactive)
Cc1noc(C)c1-c1cc(O)cc([C@@H](O)c2ccccc2)c1 (10 µM),0.154,104% (inactive)
CC(C)Oc1cccc(-n2c(CCc3c[nH]c4ccc(Br)cc34)nc3ccccc3c2=O)c1 (10 µM),0.149,93% (inactive)
O=S(=O)(O)c1ccc(O)cc1 [4-phenolsulfonic-acid] (10 µM),-0.0939,114% (inactive)
O=C(c1ccc(OCCCc2c[nH]cn2)cc1)C1CC1 [ciproxifan] (10 µM),0.181,95.5% (inactive)
CN1CCN(CCCN2c3ccccc3Sc3ccc(C(F)(F)F)cc32)CC1 [trifluoperazine] (0.833333 µM),0.156,96.5% (inactive)
O=C(O)c1ccc(NC(=O)[C@H](Cc2ccc(O)cc2)NC(=O)c2ccccc2)cc1 [bentiromide] (10 µM),0.211,106% (inactive)
Nc1c(Br)cc(Br)cc1CN[C@H]1CC[C@H](O)CC1 [ambroxol] (10 µM),-0.155,114% (inactive)
C#C[C@]1(O)CC[C@H]2[C@@H]3CCc4cc(OC)ccc4[C@H]3CC[C@@]21C [mestranol] (10 µM),-0.00302,110% (inactive)
COc1ccc(-c2cc(C(F)F)nn2-c2ccc(S(N)(=O)=O)cc2)cc1F [deracoxib] (10 µM),0.112,112% (inactive)
CN(C(=O)Cc1ccccc1)[C@H](CN1CCCC1)c1ccccc1 (10 µM),0.0751,102% (inactive)
O=C(CCCN1CCC2(CC1)C(=O)NCN2c1ccccc1)c1ccc(F)cc1 [spiperone] (10 µM),0.763,22% (active)
COc1ccc(-c2coc3cc(O)ccc3c2=O)cc1 [formononetin] (10 µM),0.158,106% (inactive)
CN1CCC2=C(C1)C(c1ccccc1)c1ccccc12 (stereo not given) [phenindamine] (10 µM),-0.171,112% (inactive)
Cc1cc(-c2cc(OC(=O)c3ccccc3)ccc2Cl)cc2nnc(Nc3ccc(OCCN4CCCC4)cc3)nc12 (10 µM),-0.0439,114% (inactive)
O=C1NCC2(CCN(CCc3ccccc3)CC2)O1 [fenspiride] (10 µM),0.208,101% (inactive)
Cc1cccc(C)c1OCC(=O)N[C@@H](Cc1ccccc1)[C@@H](O)C[C@H](Cc1ccccc1)NC(=O)[C@H](C(C)C)N1CCCNC1=O [lopinavir] (10 µM),0.184,105% (inactive)
CCOC(=O)[C@@H](N)Cc1ccc(O)c(O)c1 [etilevodopa] (10 µM),-0.149,110% (inactive)
CC(=O)N(CC(O)CN(C(C)=O)c1c(I)c(C(=O)NCC(O)CO)c(I)c(C(=O)NCC(O)CO)c1I)c1c(I)c(C(=O)NCC(O)CO)c(I)c(C(=O)NCC(O)CO)c1I (stereo not given) [iodixanol] (10 µM),-0.0966,114% (inactive)
CC(=O)Nc1c(I)cc(I)c(C(=O)O)c1I [acetriazoic-acid] (10 µM),0.138,112% (inactive)
Cc1cc(-c2cc(O)ccc2Cl)cc2nnc(Nc3ccc(OCCN4CCCC4)cc3)nc12 (0.833333 µM),-0.04,103% (inactive)
NC[C@H]1O[C@H](O[C@H]2[C@H](O)[C@@H](O[C@H]3O[C@H](CO)[C@@H](O)[C@H](N)[C@H]3O)[C@H](N)C[C@@H]2N)[C@H](N)[C@@H](O)[C@@H]1O [bekanamycin] (10 µM),0.0989,103% (inactive)
Cc1ccccc1-n1c(CF)nc2ccc(N)cc2c1=O [afloqualone] (10 µM),0.166,96% (inactive)
CO[C@@]1(NC(=O)CSC[C@@H](N)C(=O)O)C(=O)N2C(C(=O)O)=C(CSc3nnnn3C)CS[C@@H]21 [cefminox] (10 µM),0.045,115% (inactive)
"CCn1c(O)nnc1-c1ccc(Cl)cc1 [5-(4chlorophenyl)-4-ethyl-2,4-dihydro-3H-1,2,4-triazol-3-one] (0.833333 µM)",0.0166,110% (inactive)
CC(C)NC[C@@H](C(=O)N1CCN(c2ncnc3c2[C@H](C)C[C@H]3O)CC1)c1ccc(Cl)cc1 (10 µM),0.0963,96% (inactive)
CN(c1ccc(NC(=O)Nc2ccccc2)cc1)S(=O)(=O)c1cnn(-c2ccc(F)cc2)c1 (10 µM),0.268,83.5% (inactive)
CC(C)C[C@@H]1NC(=O)[C@@H](C(C)C)NC(=O)[C@@H]2CCCN2C(=O)[C@@H](CC(=O)O)NC(=O)[C@@H](Cc2c[nH]c3ccccc23)NC1=O (10 µM),0.163,103% (inactive)
